# In PubChem BioAssay (Tox21):
# “And” between values parts separate entries of the source, which are not always exact repeats. Identical values can stand only once. A number with no mark means an inactive call. Results filed as inconclusive are left out. Where a call stands in place of a potency, no number is given. The source made the active and inactive calls. Unless noted, calls follow the shape of the dose curve; as a rule, active = well fitted curve in the direction sought with a large enough effect in the repeat runs; inconclusive = weak or mixed curves; inactive = no such curve, though single readings can be large; an effect the other way counts as inactive or inconclusive.
# Tests used:
# [1] = qHTS assay to identify small molecule agonists of the androgen receptor (AR) signaling pathway in the presence of an antagonist - cell viability counter screen (AID 1259379);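 also: MDA-kb2 human breast cancer cells carrying an MMTV luciferase reporter; series mostly up to about 92 µM; nearly all actives have a fitted effect of over 25% in size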
# Method in brief: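 Seed MDA-kb2 at 3,000 cells/well; incubate 5 hr, 37C, 0% CO2. Add nilutamide to 3.0uM final, then pin compounds at 15 concentrations. Incubate 16 hr. Add CellTiter-Fluor at 15 hr, read fluorescence after 1 hr.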
# [2] = qHTS assay to identify small molecule agonists of the estrogen receptor beta (ER-beta) signaling pathway - cell viability counter screen (AID 1259380); also: nearly all actives have a fitted effect of over 30% in size
# Method in brief: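 CellTiter-Glo read, 30 min RT, same wells as bla assay; cells ER-beta-UAS-bla HEK293T; 16 hr compound, 37C; medium 2% charcoal-stripped FBS.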
# [3] = qHTS assay to identify small molecule antagonists of the estrogen receptor beta (ER-beta) signaling pathway - cell viability counter screen (AID 1259382); also: series mostly up to about 92 µM; nearly all actives have a fitted effect of over 55% in size
# Method in brief: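 In this multiplexed counter screen, cells were seeded at 2,000 per well in medium with 2% charcoal-stripped FBS and incubated 6 hr before compound and 1nM final E2 were added. Sixteen hours later, ATP-based luminescence reported viability.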
# [4] = target: Estrogen receptor (Homo sapiens) (UniProt P03372); experiment: qHTS assay to identify small molecule agonists of the estrogen receptor alpha (ER-alpha) signaling pathway in the presence of an antagonist (AID 1259383; calls by dose curve; also: top concentration of the series differs between compounds; nearly all actives have a fitted effect of over 15% in size)
# Chain of Estrogen receptor (Homo sapiens) (P03372 whole entry, looked up): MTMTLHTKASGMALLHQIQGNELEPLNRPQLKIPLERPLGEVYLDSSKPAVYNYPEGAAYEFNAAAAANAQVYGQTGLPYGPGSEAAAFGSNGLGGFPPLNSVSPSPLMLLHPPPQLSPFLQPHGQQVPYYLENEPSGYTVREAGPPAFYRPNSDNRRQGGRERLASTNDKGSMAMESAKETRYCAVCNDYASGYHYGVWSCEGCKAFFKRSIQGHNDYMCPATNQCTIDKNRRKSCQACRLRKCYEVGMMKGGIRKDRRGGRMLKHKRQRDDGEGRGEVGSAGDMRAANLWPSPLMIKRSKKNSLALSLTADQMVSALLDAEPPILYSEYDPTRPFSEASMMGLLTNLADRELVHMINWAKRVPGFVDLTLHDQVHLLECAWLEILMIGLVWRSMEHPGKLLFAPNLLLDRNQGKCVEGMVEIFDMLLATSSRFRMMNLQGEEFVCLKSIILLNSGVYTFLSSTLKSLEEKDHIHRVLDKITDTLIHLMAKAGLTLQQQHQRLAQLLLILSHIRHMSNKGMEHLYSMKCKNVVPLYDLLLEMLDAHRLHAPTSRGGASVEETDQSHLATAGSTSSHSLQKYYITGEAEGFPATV
# Method in brief: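 Stably transfected VM7Luc4E2 reporter cells, kept 5 days in charcoal-stripped serum, received ICI-182,780 at 10.0nM final before compound addition. Following 22hr incubation at 37C and 5% CO2, luciferase signal was read by luminescence.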
# [5] = qHTS assay to identify small molecule agonists of the estrogen receptor alpha (ER-alpha) signaling pathway in the presence of an antagonist - cell viability counter screen (AID 1259386);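 also: series mostly up to about 92 µM; cells exposed to compounds for 22 h at 37 °C before the viability read; nearly all actives have a fitted effect of over 30% in size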
# Method in brief: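 Viability counter screen using VM7Luc4E2 (full-length ER-alpha, four ERE-luciferase). The cells were treated with compounds alongside ICI-182,780 10.0nM for 22hr, and live-cell protease fluorescence was quantified with CellTiter-Fluor.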
# [6] = target: Progesterone receptor (Homo sapiens) (UniProt P06401); experiment: qHTS assay to identify small molecule agonists of the progesterone receptor (PR) signaling pathway (AID 1346784; calls by dose curve; also: nearly all actives have a fitted effect of over 30% in size)
# Chain of Progesterone receptor (Homo sapiens) (P06401 whole entry, looked up): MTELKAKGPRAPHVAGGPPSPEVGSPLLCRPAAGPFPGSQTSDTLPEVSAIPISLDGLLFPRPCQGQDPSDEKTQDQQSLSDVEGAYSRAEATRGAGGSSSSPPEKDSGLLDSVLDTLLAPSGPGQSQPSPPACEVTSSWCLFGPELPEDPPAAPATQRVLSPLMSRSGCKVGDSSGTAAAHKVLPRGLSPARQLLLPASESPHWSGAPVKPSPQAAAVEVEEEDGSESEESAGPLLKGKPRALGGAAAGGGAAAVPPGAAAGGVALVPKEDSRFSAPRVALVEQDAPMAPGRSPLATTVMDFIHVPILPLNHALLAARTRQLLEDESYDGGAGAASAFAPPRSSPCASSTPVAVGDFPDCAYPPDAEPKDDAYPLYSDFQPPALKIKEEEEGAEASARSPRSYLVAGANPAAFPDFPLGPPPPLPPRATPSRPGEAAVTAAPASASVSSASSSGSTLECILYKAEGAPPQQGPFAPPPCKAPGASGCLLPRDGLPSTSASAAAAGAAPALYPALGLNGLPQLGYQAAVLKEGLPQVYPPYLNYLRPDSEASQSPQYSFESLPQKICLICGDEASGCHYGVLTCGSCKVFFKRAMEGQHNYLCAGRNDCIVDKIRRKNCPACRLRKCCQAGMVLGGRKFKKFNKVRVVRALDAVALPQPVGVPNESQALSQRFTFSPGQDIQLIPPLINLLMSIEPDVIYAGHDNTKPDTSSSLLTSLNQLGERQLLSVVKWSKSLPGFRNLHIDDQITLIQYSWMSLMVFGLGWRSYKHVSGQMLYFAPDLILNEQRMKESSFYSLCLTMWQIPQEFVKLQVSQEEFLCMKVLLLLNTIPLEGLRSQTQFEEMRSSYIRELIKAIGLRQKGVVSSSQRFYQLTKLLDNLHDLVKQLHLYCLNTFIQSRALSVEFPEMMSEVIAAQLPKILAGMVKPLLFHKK
# Method in brief: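 Agonist mode, quantitative HTS format in a HEK 293T line expressing a UAS-controlled beta-lactamase reporter; 16 hr compound exposure at 37C in 2% charcoal-stripped FBS, then LiveBLAzer B/G FRET fluorescence.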
# [7] = target: Progesterone receptor (Homo sapiens) (UniProt P06401); experiment: qHTS assay to identify small molecule antagonists of the progesterone receptor (PR) signaling pathway (AID 1346795; active = well fitted inhibition curve with a large enough effect in the signal ratio in the repeat runs, not every such curve was filed as active; the % refers to the signal ratio; also: potency is read from the fitted curve at half-maximal effect)
# Method in brief: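 HEK293T PR-UAS-bla reporter cells in charcoal-stripped serum (2%) received compound after a 6 hr settling period, followed by R5020 agonist at 1 nM final; 16 hr incubation preceded the FRET substrate step and fluorescence measurement.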
# [8] = qHTS assay to identify small molecule antagonists of the progesterone receptor (PR) signaling pathway - cell viability counter screen (AID 1346798); also: nearly all actives have a fitted effect of over 50% in size; also: potency is read from the fitted curve at half-maximal effect; as to activity change, negative = cytotoxicity: series mostly up to about 92 µM
# Method in brief: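 Same-well multiplex: after 16 hr at 37C with compound and R5020 stimulation, HEK293T cells carrying a UAS-bla reporter received LiveBLAzer substrate (2 hr RT), then CellTiter-Glo (30 min RT) for luminescent viability.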
# [9] = qHTS assay to identify small molecule antagonists of the TGF-beta/Smad signaling pathway - cell viability counter screen (AID 1346824); also: nearly all actives have a fitted effect of over 50% in size
# Method in brief: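 SBE-bla HEK 293T cells were plated overnight at 37 C, then given compounds in DMSO plus TGF-beta1 (added as 0.25 ng/mL solution) for 5 hr. After the bla read, CellTiter-Glo was added to the same wells and luminescence read after 30 min at room temperature.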
# [10] = qHTS assay to identify small molecule agonists of the TGF-beta/Smad signaling pathway - cell viability counter screen (AID 1346829); also: top concentration of the series differs between compounds; nearly all actives have a fitted effect of over 45% in size
# Method in brief: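 Cytotoxicity counter screen: CellTiter-Glo luminescence (30 min, room temperature) measured in the SBE-bla HEK 293T reporter wells after 5 hr compound treatment at 37 C and the 2 hr substrate step.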
# [11] = target: Thyrotropin-releasing hormone receptor (Homo sapiens) (UniProt P34981); experiment: qHTS assay to identify small molecule antagonists of the thyrotropin-releasing hormone receptor (TRHR) signaling pathway (AID 1346877; active = well fitted inhibition curve with a large enough effect in the repeat runs, not every such curve was filed as active; also: series mostly up to about 51 µM)
# Chain of Thyrotropin-releasing hormone receptor (Homo sapiens) (P34981 whole entry, looked up): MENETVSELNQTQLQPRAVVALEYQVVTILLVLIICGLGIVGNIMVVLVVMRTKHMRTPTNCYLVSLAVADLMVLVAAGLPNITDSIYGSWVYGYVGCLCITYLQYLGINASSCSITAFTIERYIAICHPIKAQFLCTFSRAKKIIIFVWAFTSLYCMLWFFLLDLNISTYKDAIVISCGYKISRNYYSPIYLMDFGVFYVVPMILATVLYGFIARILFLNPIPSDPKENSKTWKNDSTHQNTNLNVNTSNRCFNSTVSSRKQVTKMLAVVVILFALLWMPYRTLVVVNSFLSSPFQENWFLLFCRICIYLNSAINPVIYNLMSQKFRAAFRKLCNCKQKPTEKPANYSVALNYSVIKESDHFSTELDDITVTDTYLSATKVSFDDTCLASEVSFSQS
# Method in brief: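 Following an 18 h incubation at 37 °C and a 2 h calcium dye load, TRHR-HEK293 cells were exposed to compound (5 min, room temperature) and challenged with TRH, 1 nM final.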
# [12] = target: Thyrotropin-releasing hormone receptor (Homo sapiens) (UniProt P34981); experiment: qHTS assay to identify small molecule agonists of the thyrotropin-releasing hormone receptor (TRHR) signaling pathway (AID 1346891; calls by dose curve;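 also: HEK293 cells expressing TRHR with calcium dye readout; series mostly up to about 58 µM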)
# Method in brief: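 Agonist-mode calcium mobilisation screen: TRHR-transfected HEK293 cells cultured overnight (18 h), dye-loaded for 2 h at 37 °C, exposed to compounds, and monitored by fluorescence for 3 min.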
# [13] = Human pregnane X receptor (PXR) small molecule agonists, qHTS cell viability counter screen (AID 1346977); also: nearly all actives have a fitted effect of over 50% in size
# Method in brief: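 Measures live-cell protease fluorescence (CellTiter-Fluor) in PXR-Luc HepG2 cells treated 24hr with compounds at 37C. Cells had 5hr to attach before pin transfer of DMSO solutions.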
# [14] = target: Estrogen receptor beta (Homo sapiens) (UniProt Q92731); experiment: qHTS assay to identify small molecule antagonists of the estrogen receptor beta (ER-beta) signaling pathway (AID 1259378; active = well fitted inhibition curve with a large enough effect in the signal ratio in the repeat runs, not every such curve was filed as active; the % refers to the signal ratio)
# Chain of Estrogen receptor beta (Homo sapiens) (Q92731 whole entry, looked up): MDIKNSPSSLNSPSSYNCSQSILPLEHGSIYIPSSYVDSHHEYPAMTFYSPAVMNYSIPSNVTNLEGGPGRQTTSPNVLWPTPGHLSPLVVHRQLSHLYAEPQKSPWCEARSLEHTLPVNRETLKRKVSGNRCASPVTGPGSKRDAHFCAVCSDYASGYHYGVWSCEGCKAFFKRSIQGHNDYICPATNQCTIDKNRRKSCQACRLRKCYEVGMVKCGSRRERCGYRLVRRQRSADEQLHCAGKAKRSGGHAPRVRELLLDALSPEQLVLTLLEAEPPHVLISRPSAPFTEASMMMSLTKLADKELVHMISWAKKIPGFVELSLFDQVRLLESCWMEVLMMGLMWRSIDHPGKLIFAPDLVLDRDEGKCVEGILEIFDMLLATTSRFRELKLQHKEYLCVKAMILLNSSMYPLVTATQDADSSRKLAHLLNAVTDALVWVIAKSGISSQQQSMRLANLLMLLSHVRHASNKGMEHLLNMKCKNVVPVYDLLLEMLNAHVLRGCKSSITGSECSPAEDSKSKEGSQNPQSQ
# Method in brief: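 ER-beta-UAS-bla HEK293T (GripTite) cells in 2% charcoal-stripped FBS medium were preincubated 6 hr at 37C, dosed with compound, then stimulated with 1 nM E2 (final) for 16 hr; beta-lactamase reporter read by B/G FRET fluorescence after 2 hr substrate loading.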
# [15] = target: Thyrotropin receptor (Homo sapiens) (UniProt P16473); experiment: qHTS assay to identify small molecule antagonists of the thyroid stimulating hormone receptor (TSHR) signaling pathway (AID 1259385; calls by dose curve; also: nearly all actives have a fitted effect of over 20% in size)
# Chain of Thyrotropin receptor (Homo sapiens) (P16473 whole entry, looked up): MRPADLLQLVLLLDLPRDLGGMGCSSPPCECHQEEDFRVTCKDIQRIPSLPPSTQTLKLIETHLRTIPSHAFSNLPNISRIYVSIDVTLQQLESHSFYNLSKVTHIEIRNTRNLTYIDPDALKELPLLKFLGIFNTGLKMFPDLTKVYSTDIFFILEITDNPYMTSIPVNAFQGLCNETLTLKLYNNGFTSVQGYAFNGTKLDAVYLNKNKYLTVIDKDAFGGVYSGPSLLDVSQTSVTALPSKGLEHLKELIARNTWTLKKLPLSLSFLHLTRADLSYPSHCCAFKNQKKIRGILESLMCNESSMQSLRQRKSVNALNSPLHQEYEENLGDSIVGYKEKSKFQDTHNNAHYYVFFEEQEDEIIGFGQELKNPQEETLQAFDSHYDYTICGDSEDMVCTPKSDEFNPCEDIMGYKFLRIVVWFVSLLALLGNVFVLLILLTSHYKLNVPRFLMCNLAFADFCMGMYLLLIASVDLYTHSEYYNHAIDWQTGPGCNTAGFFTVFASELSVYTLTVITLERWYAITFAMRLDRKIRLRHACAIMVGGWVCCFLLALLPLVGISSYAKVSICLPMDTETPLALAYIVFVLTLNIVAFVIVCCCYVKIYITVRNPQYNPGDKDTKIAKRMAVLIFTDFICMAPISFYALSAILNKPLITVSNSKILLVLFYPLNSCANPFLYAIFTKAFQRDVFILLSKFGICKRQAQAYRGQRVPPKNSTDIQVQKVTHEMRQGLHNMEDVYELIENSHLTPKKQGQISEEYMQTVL
# Method in brief: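 TSHR-HEK293 cells were plated and held 18 h at 37C/5% CO2, then given compound plus Ro20-1724 and stimulated with TSH at 1.5 ng/mL final. After 30 min at room temperature, cAMP was detected with cAMP-d2/anti-cAMP-cryptate (1 h) by fluorescence.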
# [16] = qHTS assay to identify small molecule agonists of the progesterone receptor (PR) signaling pathway - cell viability counter screen (AID 1346799; calls by dose curve; also: nearly all actives have a fitted effect of over 45% in size)
# Method in brief: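 Counter screen for cytotoxicity: compound-treated PR-UAS-bla HEK293T cells (16 hr, 37C, 5% CO2) were assayed with CellTiter-Glo, luminescence measured after 30 min at room temperature.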
# [17] = qHTS assay to identify small molecule agonists or antagonists of the thyroid stimulating hormone receptor (TSHR) signaling pathway - wild type cell line counter screen (AID 1259384; calls by dose curve)
# Method in brief: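 Wild-type HEK293 cells were plated 18 h at 37 C/5% CO2, pin-dosed with compound plus Ro20-1724 medium, held 30 min at room temperature, then given cAMP-d2 and anti-cAMP-cryptate; fluorescence was read after 1 h. Fifteen concentrations, triplicate.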
# [18] = qHTS assay to identify small molecule agonists of the TGF-beta/Smad signaling pathway (AID 1346859; active = well fitted activation curve with a large enough effect in the signal ratio in the repeat runs, not every such curve was filed as active; the % refers to the signal ratio; also: series mostly up to about 77 µM)
# Method in brief: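 Smad-responsive beta-lactamase reporter cells (HEK 293T) received compounds from DMSO stocks after overnight attachment, were incubated 5 hr, then treated 2 hr with FRET substrate before dual-emission fluorescence measurement (405 nm excitation).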
compound,measurement,setting,value
CCCCCOC(=O)CCCCC,Potency,[1],inactive
same,Potency,[2],inactive
same,Potency,[3],inactive
same,Potency,[4],inactive
same,Potency,[5],inactive
same,Potency,[6],inactive
same,Potency,[7],inactive
same,Potency,[8],inactive
same,Potency,[9],inactive
same,outcome,[10],inactive
same,outcome,[11],inactive
same,outcome,[12],inactive
same,Potency,[13],inactive
NC(=O)c1ccc(N)cc1,outcome,[14],inactive
same,Potency,[1],inactive
same,Potency,[2],inactive
same,Potency,[3],inactive
same,Potency,[4],inactive
same,Potency,[15],inactive
same,Potency,[5],inactive
same,Potency,[6],inactive
same,Potency,[7],inactive
same,Potency,[8],inactive
same,Potency,[16],inactive
same,Potency,[9],inactive
same,outcome,[10],inactive
same,Potency,[13],inactive
O=c1[nH]c(=O)n([C@H]2C[C@H](O)[C@@H](CO)O2)cc1I,outcome,[14],inactive
same,Potency,[1],inactive
same,Potency,[3],inactive
same,outcome,[17],inactive
same,Potency,[15],inactive
same,Potency,[5],inactive
same,Potency,[7],inactive
same,Potency,[8],inactive
same,Potency,[9],inactive
same,outcome,[10],inactive
same,outcome,[18],inactive
same,Potency,[13],inactive
COC(=O)CCSCCC(=O)OC,outcome,[14],inactive
same,Potency,[1],inactive
same,Potency,[3],inactive
same,outcome,[17],inactive
same,Potency,[15],inactive
same,Potency,[5],inactive
same,Potency,[6],inactive
same,Potency,[7],inactive
same,Potency,[8],inactive
same,Potency,[16],inactive
same,Potency,[9],inactive
same,outcome,[10],inactive
same,outcome,[18],inactive
same,outcome,[12],inactive
same,Potency,[13],inactive
CCOC(C)(C)C,Potency,[1],inactive
same,Potency,[2],inactive
same,Potency,[3],inactive
same,Potency,[4],inactive
same,outcome,[17],inactive
same,Potency,[15],inactive
same,Potency,[5],inactive
same,Potency,[6],inactive
same,Potency,[7],inactive
same,Potency,[8],inactive
same,Potency,[16],inactive
same,Potency,[9],inactive
same,outcome,[10],inactive
same,outcome,[18],inactive
same,outcome,[11],inactive
same,outcome,[12],inactive
same,Potency,[13],inactive
CC(C)(C)c1ccc(O)c(O)c1,Potency,[1],inactive
same,Potency,[2],inactive
same,Potency,[3],inactive
same,Potency,[15],inactive
same,Potency,[6],inactive
same,Potency,[7],50.2 µM (active) and 44.5 µM (active)
same,outcome,[10],inactive
same,outcome,[18],inactive
same,outcome,[11],inactive
same,outcome,[12],inactive
same,Potency,[13],inactive
CN(C)CCCNCCCN(C)C,Potency,[1],inactive
same,Potency,[2],inactive
same,Potency,[3],inactive
same,Potency,[4],inactive
same,outcome,[17],inactive
same,Potency,[15],inactive
same,Potency,[5],inactive
same,Potency,[6],inactive
same,Potency,[7],inactive
same,Potency,[8],inactive
same,outcome,[18],inactive
same,outcome,[12],inactive
same,Potency,[13],inactive
N[C@H](C(=O)O)c1ccc(O)cc1,"activity change, negative = cytotoxicity",[1],0.253% [at 19 µM]
same,"activity change, negative = cytotoxicity",[3],3.71% [at 19 µM]
same,activation,[4],0.585% [at 19 µM]
same,cAMP activity change,[17],3.37% [at 18.9 µM]
same,"activity change, negative = inhibition",[15],-2.34% [at 19 µM]
same,"activity change, negative = cytotoxicity",[5],3.8% [at 19 µM]
same,activation,[6],-0.625% [at 19 µM]
same,Potency,[7],inactive
same,"activity change, negative = cytotoxicity",[16],-6.4% [at 19 µM]
same,"viability change, negative = cytotoxic",[9],1.75% [at 15.8 µM]
same,"activity change, negative = cytotoxicity",[10],-0.107% [at 15.8 µM]
same,"activity, negative = inhibition",[11],3.01% [at 10.5 µM]
same,activation,[12],0.371% [at 11.8 µM]
same,"activity change, negative = cytotoxicity",[13],0.445% [at 19 µM]
C[N+](C)(C)CC(O)CC(=O)[O-] (configuration not stated),Potency,[1],inactive
same,Potency,[2],inactive
same,Potency,[3],inactive
same,Potency,[15],inactive
same,Potency,[5],inactive
same,Potency,[6],inactive
same,Potency,[7],inactive
same,Potency,[8],inactive
same,Potency,[9],inactive
same,outcome,[10],inactive
same,outcome,[18],inactive
same,outcome,[11],inactive
same,outcome,[12],inactive
same,Potency,[13],inactive
CCCCCCCCCCCC,Potency,[1],inactive
same,Potency,[2],inactive
same,Potency,[3],inactive
same,outcome,[17],inactive
same,Potency,[15],inactive
same,Potency,[5],inactive
same,Potency,[6],inactive
same,Potency,[8],68.6 µM (active)
same,Potency,[16],inactive
same,Potency,[9],inactive
same,outcome,[10],inactive
same,outcome,[11],inactive
same,outcome,[12],inactive
same,Potency,[13],inactive
